# From the supplement of paper PMC13380429
# Tested on: Vero E6 infected with SARS-CoV-2
# Assay: morphology score (similarity to uninfected cells); higher = more like uninfected cells
# Conditions: 24 h
row,Compound,morphology score
1,CCOC(=O)[C@H](Cc1ccc([N+](=O)[O-])cc1)NC(=O)c1ccccc1 (10 µM),0.37
2,O[C@H]1[C@H](O)[C@@H](O)CN2CC[C@H](O)[C@H]12 [castanospermine] (10 µM),-0.18
3,N=C(N)SCCc1ccc(OCc2ccc([N+](=O)[O-])cc2)cc1 (10 µM),0.268
4,O=C(CCBr)N1CC[N+]2(CC1)CC[N+]1(CCN(C(=O)CCBr)CC1)CC2 [spirobromin] (10 µM),-0.0585
5,COC(=O)C1=C(C)NC(C)=C(C(=O)OCCSc2ccccc2)[C@@H]1C (10 µM),0.0793
6,CC(C)C[C@H](NC(=O)N1CCCCCC1)C(=O)N[C@H](Cc1cn(C)c2ccccc12)C(=O)N[C@H](Cc1ccccn1)C(=O)O (10 µM),0.257
7,COc1cc(NC(=O)Nc2cccc(CNC(=O)O[C@H]3CCOC3)c2)ccc1-c1cnco1 [merimepodib] (10 µM),0.447
8,COc1ccc2c(c1)CN(C)CC2c1ccc(Cl)c(Cl)c1 (centres undefined) [diclofensine] (10 µM),0.0249
9,CNC(=O)c1ccc(Nc2ncc(C(F)(F)F)c(NCc3nccnc3N(C)S(C)(=O)=O)n2)cc1 [defactinib] (0.833333 µM),0.0478
10,CCCC(C)(COC(N)=O)COC(=O)NC(C)C (centres undefined) (10 µM),-0.33
11,CCc1[nH]c(=O)[nH]c1C(=O)c1ccncc1 [piroximone] (10 µM),0.142
12,CCOc1ccc2ccccc2c1C(=O)N[C@@H]1C(=O)N2[C@@H]1SC(C)(C)[C@@H]2C(=O)O [nafcillin] (10 µM),-0.164
13,CC12CCC(C(=O)N(CCCCN3CCN(c4ccccn4)CC3)C1=O)C2(C)C (centres undefined) [piricapiron] (10 µM),0.11
14,CC(C)(N)C(=O)N[C@H](COCc1ccccc1)C(=O)N1CCC2(CC1)CN(S(C)(=O)=O)c1ccccc12 [ibutamoren] (10 µM),-0.0834
15,NC1=N[C@@]2(c3cc(NC(=O)c4ccc(F)cn4)ccc3F)COC[C@H]2CS1 (10 µM),0.00208
16,c1ccc2[nH]c(-c3cscn3)nc2c1 [tiabendazole] (10 µM),0.157
17,"Cc1cc(C)cc(C(=O)O[C@H]2C[C@H]3CC[C@@H](C2)N3C)c1 [tropanyl-3,5-dimethylbenzoate] (10 µM)",0.23

row,Compound,morphology score
1,COc1ccc(Cl)c(Nc2ncnc3cc(OCC4CCN(C)CC4)c(OC)cc23)c1 (10 µM),-0.108
2,Cc1cc(N2CCOCC2)cc2[nH]c(-c3c(NC[C@@H](O)c4cccc(Cl)c4)cc[nH]c3=O)nc12 (0.833333 µM),0.0224
3,COc1ccc(NS(=O)(=O)c2sc3ccc(Cl)cc3c2C)cc1N1CCNCC1 (10 µM),0.192
4,Cc1nn(C)c2c1C(c1cccc(Cl)c1)=NCCN2 [zometapine] (10 µM),0.136
5,C1CCC(NC2CCCCC2)CC1 [dicyclohexylamine] (10 µM),-0.191
6,COC(=O)[C@H]1[C@H]2C[C@@H]3c4[nH]c5cc(OC)ccc5c4CCN3C[C@H]2C[C@@H](OC(=O)c2cc(OC)c(OC)c(OC)c2)[C@@H]1OC [reserpine] (10 µM),0.127
7,O=C(c1ccc(F)cc1)C1CCN(CCn2c(=S)[nH]c3ccccc3c2=O)CC1 [altanserin] (10 µM),-0.0789
8,Cn1nccc1Nc1nccc(-c2ccn([C@H](CO)c3ccc(Cl)c(F)c3)c(=O)c2)n1 (0.833333 µM),0.0519
9,CCOC(=O)Nc1ccc2c(c1)N(C(=O)CCN1CCOCC1)c1ccccc1S2 [moracizine] (10 µM),0.154
10,CCCCNc1ncc(-c2ccc(CN3CCOCC3)cn2)c(N[C@H]2CC[C@H](O)CC2)n1 (10 µM),0.102
11,COCCCOc1ccnc(C[S+]([O-])c2nc3ccccc3[nH]2)c1C (centres undefined) [rabeprazole] (10 µM),0.00912
12,O=c1cc[nH]c(=S)[nH]1 [2-thiouracil] (10 µM),0.0168
13,COc1ccc(C2CC(c3c(O)cc(C)oc3=O)=NCCS2)c(OC)c1 (centres undefined) (10 µM),0.0127
14,CN(C)CCCO[C@@H]1[C@H]2OC(C)(C)O[C@H]2O[C@@H]1[C@H](O)CO [amiprilose] (10 µM),-0.0292
15,Fc1ccc(Cn2c(NC3CCNCC3)nc3ccccc32)cc1 [tecastemizole] (10 µM),-0.00173
16,COc1ccc(CCC(=O)Nc2nc3ccc(Cl)cc3s2)cc1OC (10 µM),0.197
17,COc1cc(-n2c(=S)[nH]c3ccccc3c2=O)c(Cl)cc1Cl [mdivi-1] (10 µM),-0.0304
